From PubChem BioAssay (EPA / NIEHS)
Inconclusive results are not listed. Calls of active or inactive are those of the source. Rule for the calls, unless noted: active = hit-call score of the fitted dose curve at least 0.9, where 1 is the maximum; inconclusive = response in the unintended direction; inactive = score below 0.9.

Key:
[1] = Tanguay_ZF_120hpf_PE_legacy: (Legacy) Oregon State University Tanguay Lab 120 Hour Post-fertilization zebrafish Assay for Pericardial Edema (AID 2283640);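 for AC50: potency for increased incidence of pericardial edema versus DMSO baseline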
Method in brief: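 Tropical 5D wild-type zebrafish embryos were statically exposed until 120 hpf at 28C, with 0.64% DMSO final. Pericardial edema was scored by brightfield as present or absent; endpoints were not scored in dead embryos.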

[2] = Tanguay_ZF_120hpf_BRAI_legacy: (Legacy) Oregon State University Tanguay Lab 120 Hour Post-fertilization zebrafish Assay for Brain Malformation (AID 2283641)
Method in brief: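 Tropical 5D wild-type zebrafish embryos exposed statically until 120 hpf at 28C, 0.64% DMSO final, sealed and dark. Brain malformation scored present/absent by brightfield at 120 hpf; dead embryos excluded. Trimethyltin chloride 5uM positive control.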

[3] = Tanguay_ZF_120hpf_SOMI_legacy: (Legacy) Oregon State University Tanguay Lab 120 Hour Post-fertilization zebrafish Assay for Somite Malformation (AID 2283647)
Method in brief: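 Dechorionated Tropical 5D wild-type zebrafish embryos, one per well from 6 hpf, statically exposed at 28C to 120 hpf in 0.64% DMSO; somite malformation scored present/absent by brightfield; trimethyltin 5 uM positive control; dead embryos not scored.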

[4] = Tanguay_ZF_120hpf_PFIN_legacy: (Legacy) Oregon State University Tanguay Lab 120 Hour Post-fertilization zebrafish Assay for Pectoral Fin Malformation (AID 2283648);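 note: each larva judged yes or no for fin defect by brightfield with dead larvae skipped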
Method in brief: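 Pectoral fin malformation was recorded as a binary endpoint at 120 hpf in wild-type Tropical 5D larvae, which had been dechorionated and exposed statically from 6 hpf at 28C in 0.64% DMSO. Dead embryos were excluded.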

[5] = Tanguay_ZF_120hpf_CFIN_legacy: (Legacy) Oregon State University Tanguay Lab 120 Hour Post-fertilization zebrafish Assay for Caudal Fin Malformation (AID 2283649)
Method in brief: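 Dechorionated Tropical 5D wild-type embryos, one per well from 6 hpf, static exposure to 120 hpf at 28C in 0.64% DMSO. Caudal fin malformation scored by brightfield as present/absent; not scored in dead embryos.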

[6] = Tanguay_ZF_120hpf_CIRC_legacy: (Legacy) Oregon State University Tanguay Lab 120 Hour Post-fertilization zebrafish Assay for Circulatory Malformation (AID 2283651)
Method in brief: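 Embryos are dechorionated at 4 hpf, plated one per well at 6 hpf, then held under static exposure at 28C until 120 hpf. Malformations are recorded as binary calls; mortality excludes other endpoints.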

[7] = Tanguay_ZF_120hpf_SWIM_legacy: (Legacy) Oregon State University Tanguay Lab 120 Hour Post-fertilization zebrafish Assay for Swim Bladder Malformation (AID 2283654);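 note: swim bladder malformation in each larva scored yes or no under brightfield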
Method in brief: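 Scoring is binary for swim bladder defects at 120 hpf, by brightfield inspection of zebrafish larvae. Embryos were exposed singly from 6 hpf after pronase dechorionation, at 28C with 0.64% DMSO; mortality excluded scoring.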

[8] = read-out: kallikrein-3 (KLK3), KLK3 (gene 354); assay: LTEA_HepaRG_KLK3: Life Technologies and Expression Analysis (LTEA) Assay for kallikrein-3 (KLK3) using HepaRG (AID 2283652; active = hit-call score of the fitted dose curve at least 0.9, where 1 is the maximum; inactive = score below 0.9); settings: mRNA level, 48 h; actives raise or lower the signal
Method in brief: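 KLK3 transcript levels were measured by TaqMan qRT-PCR with normalisation to three housekeeping genes. HepaRG cultures received chemicals for 48 h at up to 100 uM (half-log, 8 points, 0.5% DMSO vehicle), fitted in both directions against DMSO.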

[9] = read-out: solute carrier (SLC22A6), SLC22A6 (gene 9356); assay: LTEA_HepaRG_SLC22A6: Life Technologies and Expression Analysis (LTEA) Assay for solute carrier (SLC22A6) using HepaRG (AID 2283653; active = hit-call score of the fitted dose curve at least 0.9, where 1 is the maximum; inactive = score below 0.9); settings: mRNA level, 48 h; actives raise or lower the signal
Method in brief: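 Differentiated HepaRG cells exposed 48 h in serum-free induction medium to 8 half-log concentrations, top 100 uM, in 0.5% DMSO; SLC22A6 mRNA by Fluidigm qRT-PCR normalized to ACTB, GAPDH, POLR2A, fitted bidirectionally versus DMSO.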

[10] = Tanguay_ZF_120hpf_PIG_legacy: (Legacy) Oregon State University Tanguay Lab 120 Hour Post-fertilization zebrafish Assay for Pigmentation Malformation (AID 2283650)
Method in brief: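 Pigment malformation recorded as a binary call at 120 hpf in zebrafish (Tropical 5D) exposed singly from 6 hpf after pronase dechorionation. Static, sealed, 28C exposure, 0.64% DMSO; mortality excludes scoring; positive-direction fit against DMSO.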

Measured: AC50

NC(=O)N1C(=O)C(C(=O)c2cc(Cl)cs2)c2cc(F)c(Cl)cc21 (stereo not drawn)
not listed: [8] | [9] | [10]
inactive: all other assays above

O=[N+]([O-])c1ccc(O)cc1
not listed: [8] | [9] | [10]
inactive: all other assays above

ClC1=C(Cl)C(Cl)(Cl)C(Cl)=C1Cl
inactive: [1] | [2] | [3] | [5] | [8] | [9]

CC(=O)NC1(c2cccc(F)c2)CCN(CC[C@@]2(c3ccc(Cl)c(Cl)c3)CN(c3ccccc3)C(=O)CO2)CC1
not listed: [8] | [9] | [10]
inactive: all other assays above

CCCCCCCCCCCCN1CCCC1=O
active: [5] 41 µM
inactive: [2] | [3] | [4] | [6] | [7]

CC(=O)CC(C)(C)O
inactive: [2] | [3] | [4] | [5] | [6]

CC[C@H](c1ccc(O)cc1)[C@@H](CC)c1ccc(O)cc1
inactive: [1] | [2] | [3] | [4] | [5] | [6]

O=C(O)Cc1cc(I)c(Oc2cc(I)c(O)c(I)c2)c(I)c1
active: [2] 0.00612 µM
inactive: [3] | [4] | [5] | [6] | [7]

N#C[C@@H]1CC(F)(F)CN1C(=O)CNC1CC2CCC(C1)N2c1ncccn1 (stereo partly drawn)
inactive: [2] | [3] | [4] | [5] | [6]

CC(O)CO (stereo not drawn)
not listed: [1] | [7] | [8]
inactive: all other assays above

Cc1cc(CCN2CCN(c3nsc4ccccc34)CC2)cc2c1NC(=O)CC2(C)C
active: [1] 2.96 µM | [2] 5.16 µM | [3] 3.88 µM | [4] 5.62 µM | [5] 6.48 µM | [6] 5.83 µM | [7] 3.82 µM

CCCCCCCCCCCCc1ccccc1S(=O)(=O)O
inactive: [1] | [3] | [4] | [5] | [6] | [7]

CCCCCCCC(=O)O
not listed: [1] | [8] | [9]
inactive: all other assays above

CC[C@H](C)[C@@H](C(=O)O)n1sc2ccccc2c1=O
inactive: [2] | [3] | [4] | [5] | [6]

OC1CCCCC1
inactive: [2] | [3] | [4] | [5] | [10] | [7]

COC(=O)CCCCC(=O)OC
not listed: [8] | [9] | [10]
inactive: all other assays above

c1ccc2cc3c(ccc4ccccc43)cc2c1
active: [1] 33.4 µM | [2] 48.5 µM
inactive: [3] | [5] | [6] | [7]

C[C@@H]1C[C@H]2[C@@H]3CCC4=CC(=O)C=C[C@]4(C)[C@@]3(F)[C@@H](O)C[C@]2(C)[C@@]1(O)C(=O)COP(=O)(O)O
inactive: [2] | [3] | [4] | [5] | [6] | [7]

NC(=O)N(O)[C@@H]1C=C[C@H](Oc2cccc(Oc3ccc(F)cc3)c2)C1
inactive: [1] | [2] | [3] | [4] | [5] | [7]

CCc1nn(C2CCCCC2)c2cc(C3(C#N)CCC(C(=O)O)CC3)ccc12 (stereo not drawn)
active: [1] 0.27 µM | [2] 2.71 µM | [3] 0.506 µM | [4] 0.563 µM | [5] 0.15 µM | [7] 0.419 µM
inactive: [10] | [6]

OC1CCC(C2CCCCC2)CC1 (stereo not drawn)
not listed: [1] | [8] | [9]
inactive: all other assays above

CCCOC(=O)c1ccc(O)cc1
active: [1] 11 µM | [2] 41.4 µM | [3] 33.3 µM | [4] 45.8 µM | [5] 75.8 µM | [6] 40.1 µM | [7] 10.6 µM

CCCCCCCCCCCCCCCS(=O)(=O)Oc1ccccc1
inactive: [1] | [3] | [4] | [5] | [6] | [7]

CC(C)(C)c1ccc(O)c(C(C)(C)C)c1
not listed: [1] | [8] | [9]
inactive: all other assays above

CCCCC(CC)COC(=O)CCCCC(=O)OCc1ccccc1 (stereo not drawn)
inactive: [2] | [3] | [4] | [5] | [6] | [7]

CCC(C)(C)C1CCC(O)CC1 (stereo not drawn)
inactive: [2] | [3] | [4] | [5] | [10] | [7]

CN1CCN(c2ccccc2/C=C2\SCCN(c3ccc(Cl)c(Cl)c3)C2=O)CC1
not listed: [8] | [9]
inactive: all other assays above
